Reference: PubChem BioAssay (NCI)
This is part of a sample that, as a whole, favours compounds with a hit. Of some 83,000 tested, about 20% had one in any assay.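 Activity criterion: percent growth below 10, measured after cells in 96-well plates were exposed to a single compound concentration for 48 hours.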 Unmarked numbers belong to inactive results. Activity calls are given as the source filed them.

Key:
Experiment in all cases: NCI-60 one-dose screen, 48 h (100 = growth as untreated, 0 = no growth, -100 = all killed)
Settings in all cases: 10 µM unless noted
SK-MEL-2 melanoma = test system: SK-MEL-2 melanoma
EKVX NSCLC = test system: EKVX NSCLC
SN12C renal = test system: SN12C renal
UO-31 renal = test system: UO-31 renal
TK-10 renal = test system: TK-10 renal
ACHN renal = test system: ACHN renal
CAKI-1 renal = test system: CAKI-1 renal
A498 renal = test system: A498 renal
CCRF-CEM leukemia = test system: CCRF-CEM leukemia
MOLT-4 leukemia = test system: MOLT-4 leukemia
SR leukemia = test system: SR leukemia
OVCAR-8 ovarian = test system: OVCAR-8 ovarian
OVCAR-5 ovarian = test system: OVCAR-5 ovarian
OVCAR-4 ovarian = test system: OVCAR-4 ovarian
SK-OV-3 ovarian = test system: SK-OV-3 ovarian
IGROV1 ovarian = test system: IGROV1 ovarian
OVCAR-3 ovarian = test system: OVCAR-3 ovarian
HS 578T breast = test system: HS 578T breast
NCI/ADR-RES ovarian = test system: NCI/ADR-RES ovarian
RPMI-8226 leukemia = test system: RPMI-8226 leukemia

Row | Compound | growth (SK-MEL-2 melanoma) | growth (EKVX NSCLC) | growth (SN12C renal) | growth (UO-31 renal) | growth (TK-10 renal) | growth (ACHN renal) | growth (CAKI-1 renal) | growth (A498 renal) | growth (CCRF-CEM leukemia) | growth (MOLT-4 leukemia) | growth (SR leukemia) | growth (OVCAR-8 ovarian) | growth (OVCAR-5 ovarian) [%] | growth (OVCAR-4 ovarian) | growth (SK-OV-3 ovarian) [%] | growth (IGROV1 ovarian) | growth (OVCAR-3 ovarian) | growth (HS 578T breast) | growth (NCI/ADR-RES ovarian) | growth (RPMI-8226 leukemia)
1 | O=c1nc2n(nc1/C=C/c1ccco1)CC(c1ccc(Cl)cc1)=NN2 | 30.3% | 72.1% | 136% | 64% | 104% | 122% | 94% | 107% | 98% | 84.2% | 45% | 67.9% | 122 | 95.3% | 93 | 8.48% (active) | 109% | 116% | 100% | 
2 | c1ccc(Cn2nc3c(c2-c2ccccc2)-c2oncc2CC3)cc1 | 102% | 90.1% | 95.3% | 82.7% | 107% | 97.6% | 77.9% | 89.4% | 80.4% | 79.8% | 72.4% | 86.8% | 107 | 87.5% | 115 | 110% | 106% |  | 84.1% | 
3 | COc1ccc(-c2c(-c3ccccc3)noc2N)cc1OC | 98.5% | 99.7% | 105% | 91.5% | 111% | 133% | 110% | 123% | 98.1% | 99.3% | 76.6% | 100% | 117 | 113% | 107 | 113% | 117% | 148% | 104% | 
4 | N/C(=N\N=C\c1cc2ccccc2s1)N/N=C/c1cc2ccccc2s1 | 109% | 95.6% | 96.9% | 87.7% | 115% | 107% | 95.3% | 96.5% | 99.2% | 101% | 96.8% |  | 104 | 102% | 94.3 | 93.7% | 107% | 102% | 103% | 99.8%
5 | O=S(=O)(NCCNc1nccc(-c2c(-c3ccc(F)c(O)c3)nc3occn23)n1)c1ccccc1 | 17% | 81.6% | 48.8% | 35.2% | 121% | 33.9% | 44.1% | 103% | 38.5% | 47.8% | 20.2% |  | 101 | 85.8% | 68.6 | 43.9% | 77.1% | 54.4% |  | 33.7%
6 | O=C1c2ccccc2C(=O)c2c(NCCN=Cc3ccccc3O)cccc21 | 108% | 56% | 50.3% | 39.3% | 68.5% | 30.9% | -10.3% (active) | 35.1% | 59% |  | -33.2% (active) | 21% | 78.9 | 72.1% | 56.9 | 51.9% | 72.3% | 43.4% | 59.9% | 78.8%
7 | COc1ccc(Cn2nc3c(c2-c2cc(OC)c(OC)c(OC)c2)-c2oncc2CC3)cc1 | 103% | 85.6% | 93.5% | 65.8% | 96.2% | 91.9% | 65.2% | 80.3% | 103% |  | 25.5% | 107% | 88 | 86.8% | 94.7 | 81.8% | 98% | 116% | 65.9% | 
8 | O=C(Nc1nc2ccc(C(=O)N3CCN(c4ccc(Cl)c(Cl)c4)CC3)cc2s1)c1ccc(NCCc2ccccc2)c([N+](=O)[O-])c1 | 104% | 95.3% | 93.3% | 60.7% | 113% | 101% | 87% | 79.4% | 93.6% |  | 98.4% | 97.3% | 91.3 | 87.3% | 107 | 82% | 111% | 93.5% | 101% | 85.5%
9 | CN1CCN(c2cc(F)c(NC3=C(Cl)C(=O)c4ncccc4C3=O)c(F)c2)CC1 | -49.6% (active) | -82.7% (active) | -97.5% (active) | -100% (active) | 8.46% (active) | -93.1% (active) | -85.6% (active) | 80.1% | -18.2% (active) |  | -0.813% (active) | 1.95% (active) |  | -99.2% (active) | 82.7 | -90.4% (active) | -98.2% (active) | -16.5% (active) |  | -20.7% (active)
10 | O=C(Nc1ccc2ncnc(Nc3ccc(Oc4cccc(F)c4)c(Cl)c3)c2c1)c1ccc(CN2CCOCC2)cc1 | 59.1% | 30.4% | 39% | 20.3% | 53.6% | 17.5% | 24.4% | 53.9% | 2.89% (active) |  | 18.6% | 6.19% (active) | 75.5 | 20.3% | 18.5 | 0.971% (active) | 23.1% | 46.6% | 4.15% (active) | -16.4% (active)
11 | CCN(CC)CCCCCCNc1cc(OC)cc2cccnc12 | 114% | 90.1% | 89.4% | 62.6% | 130% | 99.6% | 90.4% | 63.5% | -35.6% (active) |  | -51.2% (active) | 20.7% | 97.7 | 44.6% | 101 | 88.8% | -44.2% (active) | 92.5% | 82.9% | -8.8% (active)
12 | CCN(CCNc1cc(OC)cc2cccnc12)CCc1ccccc1 | 101% | 91.2% | 91.3% | 70.8% | 101% | 84.1% | 84.7% | 92.2% | 73.7% |  |  | 85.2% | 93.9 | 19.1% | 74.6 | 94.6% | 79% | 85.6% | 81.1% | 81.6%
13 | COc1cccc(CCC(=O)c2cc3c(N)c(C(=O)Nc4cccc(Cl)c4C)sc3nc2C)c1 | 36.5% | 36.2% | 36% | 30.7% | 52.9% | 32.2% | 20.5% | -6.77% (active) | 8.7% (active) |  | 9.08% (active) | 24.1% | 28.3 | 36.9% | 32.4 | 24.4% | -8.82% (active) | 2.96% (active) | 10.7% | 7.83% (active)
14 | O=S(=O)(c1cccc(NC2=Nc3cccc4cccc2c34)c1)N1CCCC1 | 75.2% | 62% | 72.2% | 67.5% | 90.5% | 66.9% | 78% | 75.1% | 41.7% | 57% |  | 83.7% |  | 46.9% |  | 80% | 84.3% | 76.8% | 66% | 48.8%
15 | COc1cccc(/C=C2\COc3ccc(-c4ccccc4)cc3C2=O)c1 | -46.4% (active) | 99.9% | 31.4% | -38.1% (active) | -5.26% (active) | 46.8% | 50.8% | 45.6% | -32.7% (active) | -28.2% (active) |  | 3.02% (active) | 49.6 | 65.2% |  | 4.34% (active) | -44% (active) | -9.75% (active) | 5.38% (active) | -31.4% (active)
16 | Nc1nnc2cc(Cl)ccc2n1 | -25.9% (active) | 112% | 90.1% | 89.8% | 136% | 89.9% | 112% | 54% | 87.7% | 111% |  | 105% | 105 | 111% | 96.5 | 96.3% | 145% | 86.4% | 96.3% | 68.9%
17 | C=Cc1cc[n+](CCCCCCCCCCCC)cc1 | 150% | 105% | 101% | 94% | 137% | 108% | 103% | 94.9% | 87.9% |  | 97.2% | 112% | 108 | 133% | 144 | 104% | 110% | 108% | 106% | 104%
